# Assay outcomes (PubChem BioAssay)
# The entries come from a sample that favours hits as a whole.
# Giardia FBPA inh – blocks Giardia fructose-bisphosphate aldolase activity. A8B2U2. purified Giardia FBPA. Potency, µM (highest dose often 59.6 µM), inactives show top-dose activity, negative = inhibition, hits mostly inhibitors. 290,000 compounds, 0.71% hits; further: potency means the concentration at half of the fitted maximal effect; on the % scale 0 is the no-effect control and ±100 the full control effect; nearly all actives have a fitted effect of over 55% in size
#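 Giardia FBPA (40 nM reagent) was preincubated 10 min at RT with compound (up to 57.5 uM final), then substrate plus GAPDH/TPI/NAD/arsenate coupling system with diaphorase/resazurin was added; resorufin fluorescence (525/598 nm) was read after 20 min.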
# LmPK inhibitor – inhibitors of Leishmania mexicana pyruvate kinase; 290,000 compounds, 0.37% hits; AID 1721; Potency, µM (doses to about 57.5 µM), for the others: at the highest dose activity change, negative = inhibition, actives largely listed as inhibitors; purified LmPK, Kinase-Glo ATP luminescence, 1 h; further: potency means the concentration at half of the fitted maximal effect; on the % scale 0 is the no-effect control and ±100 the full control effect
# Target sequence (Q27686 whole entry, looked up): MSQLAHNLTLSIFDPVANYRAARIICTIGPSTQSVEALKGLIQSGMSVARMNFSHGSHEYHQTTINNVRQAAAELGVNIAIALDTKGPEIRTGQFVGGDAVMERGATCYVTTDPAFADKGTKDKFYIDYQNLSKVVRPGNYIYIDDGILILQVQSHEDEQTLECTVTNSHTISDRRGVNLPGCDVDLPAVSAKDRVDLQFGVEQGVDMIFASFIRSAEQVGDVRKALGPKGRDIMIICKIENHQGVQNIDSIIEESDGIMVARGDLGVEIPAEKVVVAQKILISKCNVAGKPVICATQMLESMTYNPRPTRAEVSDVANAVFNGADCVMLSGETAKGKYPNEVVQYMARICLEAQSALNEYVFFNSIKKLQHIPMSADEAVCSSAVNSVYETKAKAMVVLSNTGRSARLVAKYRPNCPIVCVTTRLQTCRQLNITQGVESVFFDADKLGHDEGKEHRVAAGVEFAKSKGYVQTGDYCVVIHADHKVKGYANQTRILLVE
#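 qHTS format; LmPK 0.1 nM; substrates PEP 0.5 mM and ADP 0.1 mM. One-hour room-temperature incubation, then coupled luciferase luminescence; 0.5 nM enzyme wells mark activation.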
# Sm TGR block – inhibitors of Schistosoma mansoni thioredoxin glutathione reductase. purified TGR, DTNB reduction, TNB absorbance 405 nm. Potency, µM (highest dose often 114 µM), inactives show at the highest dose activity change, negative = inhibition, usual class: inhibitors. 360,000 compounds, 3% hits. AID 485364. Q962Y6; further: potency means the concentration at half of the fitted maximal effect; on the % scale 0 is the no-effect control and ±100 the full control effect; nearly all actives have a fitted effect of over 60% in size
#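 Kinetic colorimetric format: TGR-catalysed, NADPH-driven DTNB reduction monitored via TNB absorbance. Enzyme dispensed at 20 nM; compound exposure 15 min at room temperature before reaction start.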
# Shiga toxin inh – inhibitors of Shiga toxin in Vero cells; Vero cells, Shiga toxin protein synthesis inhibition reporter; inhibition, % at 38.7 µM; 290,000 compounds, 9.2% hits; AID 2315; in the data active means inhibition mostly above about 28%, no sharp cut-off; inactive means mostly below about 43%; further: 0% is about no effect
# CHX counter – counter-screen for Shiga toxin inhibitors: cycloheximide protein synthesis inhibition; cell reporter, cycloheximide protein synthesis inhibition counterscreen; max response, %; 300,000 compounds, 12% hits; AID 2314; in the data active means max response mostly above about 13%, no sharp cut-off; inactive means mostly below about 14%; further: read at 38.3 µM for the half of the compounds with a filed dose; 0% is about no effect
# TbPYK inhibitor – inhibitors of Trypanosoma brucei pyruvate kinase; Q57TT1; TbPYK enzyme, Kinase-Glo Plus ATP luminescence, 45 min; Potency, µM (highest dose often 76.8 µM), without a hit: at the highest dose activity, negative = inhibition, usual class: inhibitors; 410,000 compounds, 0.12% hits; AID 624173; further: potency means the concentration at half of the fitted maximal effect; on the % scale 0 is the no-effect control and ±100 the full control effect; nearly all actives have a fitted effect of over 50% in size
#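 Glycolytic pyruvate kinase of T. brucei was incubated with substrate, test compound and 130 uM ADP for 45 minutes at room temperature. Luminescent Kinase-Glo Plus signal was measured after 10 minutes.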
# * = called active by the depositor; ? = inconclusive; · = no result given; + = active, no number; ! = repeats disagree; [ ] = dose if it differs, or a comment. Unless noted, the call rests on the fitted dose curve; in most records, active means well fitted curve in the direction sought with a large enough effect; inconclusive means small, poorly fitted or top-dose-only effect, or another doubt; inactive means no such curve, though single readings can be large; an effect the other way counts as inactive or inconclusive.
SMILES,Giardia FBPA inh,LmPK inhibitor,Sm TGR block,Shiga toxin inh,CHX counter,TbPYK inhibitor
COc1ccc2c(C(=O)CCl)c[nH]c2c1,-12.6%,1.6%,4.47µM*,2.0,-3.4,1.2%
Cc1ccnc(NC(c2ccccc2O)c2oc(CO)cc(=O)c2O)c1 (stereo not given),?,22.3%,1.78µM*,16.0,-2.9,-5.6%
Cc1cc(C)n2nc(C(=O)Nc3nccs3)nc2n1,8.7%,-12.7%,4.0%,84.3*,23.2*,-1.4%
O=C(N/N=C\c1c(F)c(F)c(F)c(F)c1F)c1ccc(-c2ccccc2)cc1,7.4%,10.2%,-8.6%,-4.6,5.0,1.0%
Cc1ccc2nc(-c3ccc(N4C(=O)CC(N5CCCC(C)C5)C4=O)cc3)sc2c1 (stereo not given),0.9%,8.3%,-8.9%,143.0*,69.9*,·
C=Cc1ccc(CSc2nc(-c3ccc(C)cc3)nc3c2Cc2c(CO)cnc(C)c2O3)cc1,·,·,-8.7%,·,·,-0.4%
Cc1cc(C)n(-c2nc(NCCCO)c3c4c(sc3n2)CCCC4)n1,-6.3%,14.6%,3.1%[11.4 µM],43.1,18.2*,-4.2%
Cc1ccc(NC(=O)c2ccccc2[N+](=O)[O-])nc1,1.1%,-6.7%,15.9%,7.8,8.4,13.5%
c1ccc(CNc2ncnc3c2oc2ccccc23)nc1,-0.5%,-8.2%,3.2%,58.7*,23.1*,2.5%
C/C(N)=C(/C#N)C(=O)COc1ccc(Cl)cc1Cl,7.7%,-0.5%,4.7%,46.6,47.6*,-6.1%
CCOc1ccc(NC(=O)c2ccc(NC(=S)NC3CC3)cc2)cc1,3.5%,3.1%,-18.1%,50.6*,11.3,-5.5%
CC(C)(C)c1ccc(C(=O)Nc2cccnc2)cc1,-6.4%,-4.8%,-2.5%,30.4,25.9*,-5.2%
O=C(Nc1ccc2c(c1)OCCO2)c1ccccc1Cl,·,·,·,·,·,-0.8%
CC(=O)Nc1ccc(S(=O)(=O)NC2C3(C)CCC(C3)C2(C)C)cc1 (stereo not given),6.5%,-2.1%,5.8%,-3.7,-1.5,4.1%
CN(C)c1ccc(-c2cc[nH]c(=O)c2N)cc1,·,·,·,3.4,23.2,·
O=C(O/N=C1\CCS(=O)(=O)c2sccc21)c1ccccc1,8.3%,-2.0%,-4.9%,-9.8,0.9,-0.2%
COc1ccc(-c2noc(N3CCC(C(=O)NCCCN4CCCCC4)CC3)n2)cc1,-12.3%,-5.2%,5.9%,20.5*,2.8,-1.4%
CCOC(=O)c1c(C)[nH]c(C(=O)N/N=C\c2ccccc2Cl)c1C,-0.8%,1.2%,1.5%,21.3,20.4*,-6.6%
O=C(Nc1ccc(N2CCOCC2)c(Cl)c1)c1ccccc1F,?,-10.6%,3.5%,109.1*,35.2*,-11.0%
Cc1cc(C)cc(NC(=O)N2CCc3ccccc3C2)c1,-8.9%,1.0%,7.7%,74.9*,36.4*,-5.8%
Cc1cnc(C(=O)OC(C)C(=O)Nc2cccc3ccccc23)cn1 (stereo not given),·,·,4.0%,·,·,7.7%
COc1ccc(-c2nc3ccc(C)cn3c2NCc2ccc3c(c2)OCO3)cc1,?,1.0%,3.0%[57.1 µM],125.0*,55.3*,-0.8%
CC1CCC(N2CC(=O)N(C3CCCC3)C(c3ccc(Cl)cc3)C2=O)CC1 (stereo not given),·,·,2.4%,·,·,0.0%
Cc1ccc(C(=O)O/N=C/c2ccc(N(C)C)cc2)cc1,-0.5%,2.0%,10.7%,-0.8,-2.8,3.9%
COC(=O)c1ccc2nc(-c3ccc(F)cc3)c(Cc3ccccc3C(F)(F)F)n2c1,·,·,·,·,·,0.1%
Cc1c(F)cccc1NC(=O)c1ccc2c(c1)CCN2S(C)(=O)=O,15.3%,6.8%,-1.8%,164.8*,8.9*,1.6%
CCN=C1S/C(=C\c2ccc(-c3cccc(C(=O)O)c3)o2)C(=O)N1CC,7.1%,0.9%,?,+,83.2*,-2.6%
Cc1ccccc1NC(=O)CSc1nc(=O)n(CCN2CCOCC2)c2c1CCC2,·,·,53.5%,·,·,2.8%
Cc1cccc(CNC(=O)c2cnc3c(-c4cccc(C)c4)c(C)nn3c2C)c1,·,·,-1.8%,·,·,-0.7%
COc1ccc2c(=O)c(-c3nc(C)cs3)coc2c1,4.3%,?,3.1%,78.8*,45.2*,-14.4%
